Measured values: PubChem BioAssay (EPA / NIEHS)
Inconclusive results are not listed. The source made the active and inactive calls. The calls were made as follows, unless noted: active = hit-call score of the fitted dose curve at least 0.9, where 1 is the maximum; inconclusive = response in the unintended direction; inactive = score below 0.9.

How the values were obtained:
[1] = Tanguay_ZF_120hpf_JAW_legacy: (Legacy) Oregon State University Tanguay Lab 120 Hour Post-fertilization zebrafish Assay for Jaw Malformation (AID 2283638);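 as to AC50: active means more embryos with jaw malformation than DMSO controls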
Method in brief: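 Tropical 5D wild-type embryos, dechorionated with pronase at 4 hpf, were placed singly per well at 6 hpf and statically exposed at 28C until 120 hpf (0.64% DMSO final). Jaw malformation scored as present/absent by brightfield microscopy at 120 hpf, analyzed relative to DMSO.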

[2] = Tanguay_ZF_120hpf_OTIC_legacy: (Legacy) Oregon State University Tanguay Lab 120 Hour Post-fertilization zebrafish Assay for Otic Vesicle Malformation (AID 2283639)
Method in brief: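 Otic vesicle malformation is read as a yes/no morphology call at 120 hpf. Exposure is static at 28C with 0.64% (vol/vol) DMSO; embryos that die are excluded from non-mortality endpoints.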

[3] = Tanguay_ZF_120hpf_PE_legacy: (Legacy) Oregon State University Tanguay Lab 120 Hour Post-fertilization zebrafish Assay for Pericardial Edema (AID 2283640);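 as to AC50: potency for increased incidence of pericardial edema versus DMSO baseline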
Method in brief: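 Tropical 5D wild-type zebrafish embryos were exposed statically to 120 hpf at 28C, sealed and foil-covered, in 0.64% DMSO final. Pericardial edema was scored present/absent by brightfield microscopy; dead embryos were not scored.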

[4] = Tanguay_ZF_120hpf_BRAI_legacy: (Legacy) Oregon State University Tanguay Lab 120 Hour Post-fertilization zebrafish Assay for Brain Malformation (AID 2283641)
Method in brief: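 Tropical 5D wild-type zebrafish embryos were exposed statically in sealed, foil-covered plates at 28C until 120 hpf, with 0.64% (vol/vol) final DMSO. Brain malformation was scored present/absent by brightfield microscopy, relative to DMSO baseline.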

[5] = Tanguay_ZF_120hpf_SOMI_legacy: (Legacy) Oregon State University Tanguay Lab 120 Hour Post-fertilization zebrafish Assay for Somite Malformation (AID 2283647)
Method in brief: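 Tropical 5D wild-type zebrafish embryos, dechorionated with pronase at 4 hpf, were placed singly at 6 hpf and statically exposed until 120 hpf at 28C in 0.64% DMSO. Somite malformation was scored present/absent by brightfield microscopy versus DMSO.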

[6] = Tanguay_ZF_120hpf_PFIN_legacy: (Legacy) Oregon State University Tanguay Lab 120 Hour Post-fertilization zebrafish Assay for Pectoral Fin Malformation (AID 2283648);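 also: each larva judged yes or no for fin defect by brightfield with dead larvae skipped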
Method in brief: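 Tropical 5D wild-type embryos, dechorionated with pronase at 4 hpf, were placed singly in wells at 6 hpf and statically exposed until 120 hpf at 28C, sealed and dark, with 0.64% (vol/vol) final DMSO; pectoral fin malformation scored present/absent.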

[7] = Tanguay_ZF_120hpf_CFIN_legacy: (Legacy) Oregon State University Tanguay Lab 120 Hour Post-fertilization zebrafish Assay for Caudal Fin Malformation (AID 2283649)
Method in brief: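 Tropical 5D wild-type embryos, dechorionated with pronase at 4 hpf, were placed singly in wells at 6 hpf and statically exposed to compound at 28C until 120 hpf (0.64% DMSO). Caudal fin malformation was scored present/absent by brightfield microscopy.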

[8] = Tanguay_ZF_120hpf_PIG_legacy: (Legacy) Oregon State University Tanguay Lab 120 Hour Post-fertilization zebrafish Assay for Pigmentation Malformation (AID 2283650)
Method in brief: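 Tropical 5D wild-type zebrafish embryos, dechorionated with pronase at 4 hpf, were exposed singly from 6 hpf to 120 hpf statically at 28C in sealed, dark plates with 0.64% DMSO; pigmentation scored present/absent by brightfield microscopy, fitted against DMSO.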

[9] = Tanguay_ZF_120hpf_CIRC_legacy: (Legacy) Oregon State University Tanguay Lab 120 Hour Post-fertilization zebrafish Assay for Circulatory Malformation (AID 2283651)
Method in brief: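 Using wild-type Tropical 5D zebrafish, we exposed dechorionated embryos from 6 to 120 hpf in embryo medium with 0.64% DMSO. Circulatory defects were scored as present or absent; 5uM trimethyltin chloride served as positive control.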

[10] = Tanguay_ZF_120hpf_SWIM_legacy: (Legacy) Oregon State University Tanguay Lab 120 Hour Post-fertilization zebrafish Assay for Swim Bladder Malformation (AID 2283654);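 also: swim bladder malformation in each larva scored yes or no under brightfield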
Method in brief: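 Dechorionated Tropical 5D wild-type embryos, placed singly from 6 hpf, were statically exposed at 28C to 120 hpf with 0.64% DMSO final; swim bladder malformation was scored present/absent by brightfield microscopy, gain of signal relative to DMSO controls.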

[11] = Tanguay_ZF_120hpf_TR_legacy: (Legacy) Oregon State University Tanguay Lab 120 Hour Post-fertilization zebrafish Assay for Touch Response (AID 2283667)
Method in brief: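 Tropical 5D wild-type zebrafish embryos were exposed statically in sealed, foil-covered plates at 28C until 120 hpf, with 0.64% (vol/vol) final DMSO. Touch response was scored as present or absent; embryos that died were not scored.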

[12] = Tanguay_ZF_120hpf_TRUN_legacy: (Legacy) Oregon State University Tanguay Lab 120 Hour Post-fertilization zebrafish Assay for Truncated Body (AID 2283655)
Method in brief: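 Tropical 5D wild-type embryos, dechorionated with pronase at 4 hpf, were placed singly in wells at 6 hpf and statically exposed at 28C until 120 hpf, final DMSO 0.64%. Truncated body was scored present/absent by brightfield microscopy.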

[13] = Tanguay_ZF_120hpf_NC_legacy: (Legacy) Oregon State University Tanguay Lab 120 Hour Post-fertilization zebrafish Assay for Notochord and Tail Malformation (AID 2283656)
Method in brief: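 Dechorionated 5D zebrafish, 1/well from 6 hpf; static exposure to 120 hpf, 28C, sealed, dark; final DMSO 0.64% v/v. NC scored binary (present/absent); dead embryos not scored. Fit vs DMSO baseline, gain direction.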

[14] = system: Thyroperoxidase (TPO), gene 54314; assay: CCTE_Simmons_AUR_rTPO: CCTE's Amplex UltraRed Assay for Thyroperoxidase (TPO) Inhibition, Simmons Lab (AID 2283662);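 as to AC50: potency for loss of signal meaning inhibition of peroxidase activity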
Method in brief: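 Endpoint is decreased Amplex UltraRed fluorescence after a 30-min, 37C reaction of rat thyroid microsomes with 300 uM H2O2. Eight test concentrations (5 nM–87.5 uM final) in 0.5% DMSO, three biological replicates each.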

[15] = CCTE_Simmons_CellTiterGLO_HEK293T: Viability Assessment in CCTE's Assays for Thyroperoxidase (TPO) Inhibition, Simmons Lab (AID 2283665)
Method in brief: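 Cytotoxicity counter-screen: human HEK293T cells in low-serum (1% FBS) medium receive test chemical, 5 nM to 87.5 uM final, for 24 h; ATP is quantified by luciferase luminescence.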

[16] = read-out: solute carrier (SLC22A6), SLC22A6 (gene 9356); assay: LTEA_HepaRG_SLC22A6: Life Technologies and Expression Analysis (LTEA) Assay for solute carrier (SLC22A6) using HepaRG (AID 2283653; active = hit-call score of the fitted dose curve at least 0.9, where 1 is the maximum; inactive = score below 0.9); details: mRNA level, 48 h; actives raise or lower the signal
Method in brief: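 Differentiated human HepaRG cells were exposed for 48 h in serum-free induction medium to eight concentrations (top 100 uM, half-log steps, 0.5% DMSO), in duplicate. SLC22A6 mRNA was quantified by qRT-PCR, normalised to ACTB, GAPDH and POLR2A, and fitted bidirectionally against DMSO.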

[17] = read-out: solute carrier (SLC10A1), SLC10A1 (gene 6554); assay: LTEA_HepaRG_SLC10A1: Life Technologies and Expression Analysis (LTEA) Assay for solute carrier (SLC10A1) using HepaRG (AID 2283657; active = hit-call score of the fitted dose curve at least 0.9, where 1 is the maximum; inactive = score below 0.9); details: mRNA level, 48 h; actives raise or lower the signal
Method in brief: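 Differentiated HepaRG cells were plated 48 h, then exposed in serum-free induction medium for 48 h to 8 concentrations (top 100 uM, half-log steps, 0.5% DMSO). SLC10A1 mRNA was quantified by qRT-PCR normalized to ACTB, GAPDH, POLR2A; bidirectional fit versus DMSO.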

[18] = read-out: matrix metalloproteinase-1 (MMP1), MMP1 (gene 4312); assay: LTEA_HepaRG_MMP1: Life Technologies and Expression Analysis (LTEA) Assay for matrix metalloproteinase-1 (MMP1) using HepaRG (AID 2283658; active = hit-call score of the fitted dose curve at least 0.9, where 1 is the maximum; inactive = score below 0.9); details: mRNA level, 48 h; actives raise or lower the signal
Method in brief: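 Differentiated HepaRG cells, plated 48 h then switched to serum-free induction medium, were exposed in duplicate for 48 h to eight half-log concentrations up to 100 uM in 0.5% DMSO; MMP1 mRNA measured by qRT-PCR, normalized to ACTB, GAPDH, POLR2A.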

[19] = read-out: Cytochrome P450 (CYP24A1_1), CYP24A1 (gene 1591); assay: LTEA_HepaRG_CYP24A1_1: Life Technologies and Expression Analysis (LTEA) Assay for Cytochrome P450 (CYP24A1_1) using HepaRG (AID 2283671; active = hit-call score of the fitted dose curve at least 0.9, where 1 is the maximum; inactive = score below 0.9); details: mRNA level, 48 h; actives raise or lower the signal
Method in brief: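 HepaRG, 48 h exposure, 8-pt half-log series from 100 uM in 0.5% DMSO, duplicates. Readout: TaqMan qRT-PCR of CYP24A1 mRNA, housekeeping-normalized (ACTB/GAPDH/POLR2A). Bidirectional curve fit vs DMSO baseline.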

Measured: AC50

[O-][Cl+]O
not listed: [12] | [13] | [14] | [15] | [16] | [17] | [18] | [19]
inactive: all other assays above

CN(C)c1ccccc1
active: [14] 22.7 µM
not listed: [15] | [16] | [17] | [18] | [19]
inactive: all other assays above

COC(=O)c1ccccc1N
not listed: [6] | [8] | [16] | [17] | [18] | [19]
inactive: all other assays above

CCC[CH2][Sn]([Cl])([CH2]CCC)[CH2]CCC
not listed: [10] | [14] | [15] | [16] | [17] | [18] | [19]
inactive: all other assays above

Cc1ccc(N)cc1
active: [14] 0.0844 µM
not listed: [16] | [17] | [18] | [19]
inactive: all other assays above

CO[C@@H]1[C@H](OC(=O)NC(=O)CCl)CC[C@]2(CO2)[C@H]1[C@@]1(C)O[C@@H]1CC=C(C)C
active: [1] 40.5 nM | [3] 10.2 nM | [17] 389 nM
not listed: [8]
inactive: all other assays above

Nc1ccc([N+](=O)[O-])cc1
not listed: [10] | [14] | [15] | [16] | [17] | [18] | [19]
inactive: all other assays above

CC(O)CCO (stereo not drawn)
not listed: [10] | [14] | [15] | [16] | [17] | [18] | [19]
inactive: all other assays above

Clc1ccc(C(c2ccc(Cl)cc2)C(Cl)(Cl)Cl)cc1
not listed: [4] | [11] | [14] | [15] | [16] | [17] | [18] | [19]
inactive: all other assays above
